Measurements: paper PMC12820563, “FoxP3 forms a head-to-head dimer in vivo and stabilizes its multimerization on adjacent microsatellites”
Whole data set: some 16,000 sequences, median “rpm ratio (pull-down/input)” near 0.5, cut for the highest 2% near 5.5. The entries come from a sample that favours the highest values as a whole.

Biological target: T1, MBP-FoxP3dN (Mus musculus, UniProt Q99JB6 188-423)
T1 sequence: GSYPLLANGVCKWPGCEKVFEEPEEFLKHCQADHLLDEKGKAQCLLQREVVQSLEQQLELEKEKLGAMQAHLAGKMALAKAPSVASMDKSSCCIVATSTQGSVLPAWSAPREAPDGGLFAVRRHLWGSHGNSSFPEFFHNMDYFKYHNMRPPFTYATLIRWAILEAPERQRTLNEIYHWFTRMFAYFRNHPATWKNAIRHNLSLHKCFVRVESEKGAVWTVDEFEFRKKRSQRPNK
Experiment: PD-seq (MBP pull-down with sequencing); 20 mM Tris-HCl pH 7.5, 100 mM NaCl, 1.5 mM MgCl2, 0.4 uM protein, 0.1 uM dsDNA library, 30 min, room temperature, amylose pull-down; high values mean tight binding
Settings: protein: recombinant; tags: His6-MBP; chain copies: 2; dsDNA, one strand shown
How it was run: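 Protein and DNA were mixed at 0.4 µM and 0.1 µM and held for 30 min at room temperature in Tris pH 7.5 buffer with NaCl and MgCl2; the protein was a His6-MBP-tagged, N-terminally truncated mouse FoxP3 or FoxP1 fragment from E. coli, and the DNA a Klenow-filled double-stranded degenerate library. Amylose resin captured the complexes, which were washed three times. Binding is read as reads-per-million enrichment of pull-down versus input after Illumina sequencing, with replicates pooled.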

Sequence | binding signal
GATGATTGTTCTCCCAGCTGATGAATTCTTGCTGTCGAGTAAACAAATTTTCCTAATCTTTCTGTTCAAGCGCCATCTAC | 0.508 RPM ratio (pull-down/input)
GATGATTGTTCTCCCAGCTGATGAATTTCTTTTATCGAGTAAACAAATTTTCCTAATCTTTCTGTTCAAGCGCCATCTAC | 0.545 RPM ratio (pull-down/input)
GATGATTGTTCTCCCAGCTGATGAATTGTTTGCTTCGAGTAAACAAATTTTCCTAATCTTTCTGTTCAAGCGCCATCTAC | 6.19 RPM ratio (pull-down/input)
GATGATTGTTCTCCCAGCTGATGAATTTGAGTAGTCGAGTAAACAAATTTTCCTAATCTTTCTGTTCAAGCGCCATCTAC | 0.778 RPM ratio (pull-down/input)
GATGATTGTTCTCCCAGCTGATGAATTTATGGAGTCGAGTAAACAAATTTTCCTAATCTTTCTGTTCAAGCGCCATCTAC | 0.454 RPM ratio (pull-down/input)
GATGATTGTTCTCCCAGCTGATGAATTACCTGCTTCGAGTAAACAAATTTTCCTAATCTTTCTGTTCAAGCGCCATCTAC | 0.326 RPM ratio (pull-down/input)
GATGATTGTTCTCCCAGCTGATGAATTTGTATATTCGAGTAAACAAATTTTCCTAATCTTTCTGTTCAAGCGCCATCTAC | 6.34 RPM ratio (pull-down/input)
GATGATTGTTCTCCCAGCTGATGAATTTGTGCGCTCGAGTAAACAAATTTTCCTAATCTTTCTGTTCAAGCGCCATCTAC | 1.87 RPM ratio (pull-down/input)
GATGATTGTTCTCCCAGCTGATGAATTTTTTGCGTCGAGTAAACAAATTTTCCTAATCTTTCTGTTCAAGCGCCATCTAC | 0.525 RPM ratio (pull-down/input)
GATGATTGTTCTCCCAGCTGATGAATTCGCATCTTCGAGTAAACAAATTTTCCTAATCTTTCTGTTCAAGCGCCATCTAC | 5.81 RPM ratio (pull-down/input)
GATGATTGTTCTCCCAGCTGATGAATTAAGCGGATCGAGTAAACAAATTTTCCTAATCTTTCTGTTCAAGCGCCATCTAC | 0.341 RPM ratio (pull-down/input)
GATGATTGTTCTCCCAGCTGATGAATTGATGCATTCGAGTAAACAAATTTTCCTAATCTTTCTGTTCAAGCGCCATCTAC | 6.87 RPM ratio (pull-down/input)
GATGATTGTTCTCCCAGCTGATGAATTTGTTTTCTCGAGTAAACAAATTTTCCTAATCTTTCTGTTCAAGCGCCATCTAC | 7.21 RPM ratio (pull-down/input)
GATGATTGTTCTCCCAGCTGATGAATTATGTTTATCGAGTAAACAAATTTTCCTAATCTTTCTGTTCAAGCGCCATCTAC | 8.36 RPM ratio (pull-down/input)
GATGATTGTTCTCCCAGCTGATGAATTGGTTACCTCGAGTAAACAAATTTTCCTAATCTTTCTGTTCAAGCGCCATCTAC | 0.673 RPM ratio (pull-down/input)
GATGATTGTTCTCCCAGCTGATGAATTCCGGCATTCGAGTAAACAAATTTTCCTAATCTTTCTGTTCAAGCGCCATCTAC | 4.43 RPM ratio (pull-down/input)

Sequence | binding signal
GATGATTGTTCTCCCAGCTGATGAATTTACGCACTCGAGTAAACAAATTTTCCTAATCTTTCTGTTCAAGCGCCATCTAC | 0.784 RPM ratio (pull-down/input)
GATGATTGTTCTCCCAGCTGATGAATTACCAGGGTCGAGTAAACAAATTTTCCTAATCTTTCTGTTCAAGCGCCATCTAC | 0.252 RPM ratio (pull-down/input)
GATGATTGTTCTCCCAGCTGATGAATTGTTCGCATCGAGTAAACAAATTTTCCTAATCTTTCTGTTCAAGCGCCATCTAC | 1.1 RPM ratio (pull-down/input)
GATGATTGTTCTCCCAGCTGATGAATTCTTAAACTCGAGTAAACAAATTTTCCTAATCTTTCTGTTCAAGCGCCATCTAC | 0.267 RPM ratio (pull-down/input)
GATGATTGTTCTCCCAGCTGATGAATTTTTGCCTTCGAGTAAACAAATTTTCCTAATCTTTCTGTTCAAGCGCCATCTAC | 2.86 RPM ratio (pull-down/input)
GATGATTGTTCTCCCAGCTGATGAATTTGGTGTCTCGAGTAAACAAATTTTCCTAATCTTTCTGTTCAAGCGCCATCTAC | 3.42 RPM ratio (pull-down/input)
GATGATTGTTCTCCCAGCTGATGAATTTTGTTACTCGAGTAAACAAATTTTCCTAATCTTTCTGTTCAAGCGCCATCTAC | 3.84 RPM ratio (pull-down/input)
GATGATTGTTCTCCCAGCTGATGAATTCTGTTATTCGAGTAAACAAATTTTCCTAATCTTTCTGTTCAAGCGCCATCTAC | 6.72 RPM ratio (pull-down/input)
GATGATTGTTCTCCCAGCTGATGAATTTCTTTTGTCGAGTAAACAAATTTTCCTAATCTTTCTGTTCAAGCGCCATCTAC | 1.65 RPM ratio (pull-down/input)
GATGATTGTTCTCCCAGCTGATGAATTTCCCGCATCGAGTAAACAAATTTTCCTAATCTTTCTGTTCAAGCGCCATCTAC | 0.913 RPM ratio (pull-down/input)
GATGATTGTTCTCCCAGCTGATGAATTGTTATCCTCGAGTAAACAAATTTTCCTAATCTTTCTGTTCAAGCGCCATCTAC | 2.64 RPM ratio (pull-down/input)
GATGATTGTTCTCCCAGCTGATGAATTACCGTTATCGAGTAAACAAATTTTCCTAATCTTTCTGTTCAAGCGCCATCTAC | 0.764 RPM ratio (pull-down/input)
GATGATTGTTCTCCCAGCTGATGAATTTCGCTTGTCGAGTAAACAAATTTTCCTAATCTTTCTGTTCAAGCGCCATCTAC | 3.29 RPM ratio (pull-down/input)
GATGATTGTTCTCCCAGCTGATGAATTCTTGAATTCGAGTAAACAAATTTTCCTAATCTTTCTGTTCAAGCGCCATCTAC | 0.493 RPM ratio (pull-down/input)
GATGATTGTTCTCCCAGCTGATGAATTTGTTTCGTCGAGTAAACAAATTTTCCTAATCTTTCTGTTCAAGCGCCATCTAC | 5.96 RPM ratio (pull-down/input)
GATGATTGTTCTCCCAGCTGATGAATTCGGCAGCTCGAGTAAACAAATTTTCCTAATCTTTCTGTTCAAGCGCCATCTAC | 1.36 RPM ratio (pull-down/input)
